# Screening data deposited in PubChem BioAssay by several laboratories.
# V-ATPase pHluor = yeast V-ATPase proton transport regulation by pHLuorin. 350,000 tested, 0.37% active. S. cerevisiae, pHLuorin cytosolic pH fluorescence. AID 504577. response, % at 10 µM; in the data active means response mostly above about 7.3%, no sharp cut-off; inactive means mostly below about 5.4%; further: actives read high
# TIM10 inh = inhibits growth of TIM10 yeast strain. S. cerevisiae TIM10 strain growth, BacTiter-Glo luminescence, 24 h. inhibition, % at 10 µM. 330,000 tested, 1.4% active. AID 463195;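 active means inhibition of 40% or more at the single tested concentration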;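 further: wild-type TIM10 isogenic control strain grown at permissive 25 °C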
# tim10-1 inh = inhibits growth of tim10-1 mutant yeast | S. cerevisiae tim10-1 ts strain growth, BacTiter-Glo, 24 h | inhibition, % at 20 µM | 330,000 tested, 2.2% active;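 active means inhibition of at least 40%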;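 further: mutant grown at 25 °C; 0% = DMSO wells with yeast and 100% = wells holding no yeast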
# NALP1 inh = blocks the NALP1 inflammasome reconstituted in yeast | S. cerevisiae NALP1/ASC/caspase-1 growth, X-gal OD620, 72 h | inhibition, % at 10 µM | AID 2071 | 280,000 tested, 0.61% active; in the data active means inhibition mostly above about 24%, no sharp cut-off; inactive means mostly below about 32%
# NALP3 yeast inh = blocks the NALP3 inflammasome reconstituted in yeast. Yeast reconstituted NLRP3/ASC/caspase-1, beta-gal luminescence, 24 h. 330,000 tested, 0.39% active. inhibition, % at 10 µM;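 active means inhibition of 50% or more; inactive means inhibition below 50%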;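 further: plate controls were induced DMSO wells for no effect and uninduced yeast grown without galactose for full effect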
# tim23-1 inh = inhibits growth of tim23-1 mutant yeast; AID 463212; 330,000 tested, 1.3% active; S. cerevisiae tim23-1 growth, BacTiter-Glo luminescence, 24 h; inhibition, % at 20 µM;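 active means growth inhibition of the mutant yeast at or above 50%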;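 further: temperature-sensitive mutant grown at 25 °C; plate controls were DMSO-treated mutant yeast for no effect and medium wells lacking yeast for full effect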
# tim10-1 confirm = confirmation of tim10-1 mutant yeast growth inhibitors | shares compounds with tim10-1 inh | S. cerevisiae tim10-1 ts strain growth, BacTiter-Glo, 24 h | inhibition, % at 20 µM | 7,400 tested, 56% active | AID 463213;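 active means inhibition of yeast growth at or above a set limit in either of two repeat tests at 20 µM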;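 further: tim10-1 mutant grown at permissive 25 °C to find synthetic lethal compounds; 0% = DMSO yeast wells and 100% = medium wells without yeast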
# Active calls of the source: *; nt = no result given. Only some compounds are listed: those with a hit (about 4.2% of all), similar ones and a draw of the others.
SMILES,V-ATPase pHluor,TIM10 inh,tim10-1 inh,NALP1 inh,NALP3 yeast inh,tim23-1 inh,tim10-1 confirm
Cn1c(N)c(C(=O)COC(=O)Cc2ccccc2F)c(=O)n(C)c1=O,2,-5,4,nt,8,12,nt
CCCc1cc(=O)[nH]c(SCC(=O)Nc2sc3c(c2C#N)CCC(C)C3)n1 (stereo unspecified),-6,14,47*,-2,-2,21,-8
COc1ccccc1N1CCN(C(=O)CN2C(=O)c3ccccc3C2=O)CC1,2,10,17,-4,28,15,nt
CCOc1ccc(-c2cc(C(=O)O)c3ccccc3n2)cc1,0,4,9,10,14,10,nt
CCc1cccc(NC(=O)C2CCCN(c3ncnc4c3nc3n4CCCCC3)C2)c1 (stereo unspecified),5,6,40*,10,24,13,13
Cc1ccc(S(=O)(=O)NCCC(=O)OCC(=O)NCCc2ccccc2)cc1C,1,1,-3,nt,9,-7,nt
Cc1nc(N2CCN(C(=O)COc3ccccc3)CC2)c2c(C)c(C)sc2n1,-5,39,41*,3,12,27,27
Cc1noc(C)c1CNCc1ccccc1,-2,6,42*,22,7,21,7
COc1ccc(OC)c(-c2cc(C(=O)Nc3c(C)nn(Cc4ccc(Cl)cc4)c3C)no2)c1,-2,34,43*,10,22,34,32*
COc1cc2c(cc1OC)C(C1C(=O)CC(C)(C)CC1=O)N(C(=O)CCl)CC2 (stereo unspecified),0,-7,-2,26,4,8,nt
O=C(Nc1nc2c(Cl)cccc2s1)C1CC1,-2,-18,56*,13,0,46,-10
O=C(c1cccs1)N1CCN(c2nc3c(F)cc(F)cc3s2)CC1,-3,18,26,nt,45,34,nt
O=[N+]([O-])c1cccc(-c2nn(-c3ccccc3)cc2CO)c1,0,0,40*,9,16,42,41*
Cc1cc(N)n2nc(C)c(-c3ccccc3)c2n1,2,nt,nt,19,nt,nt,nt
CCN(C(=O)COC(=O)c1cnc(C)cn1)c1c(N)n(Cc2ccccc2)c(=O)[nH]c1=O,0,-7,-9,nt,0,-8,nt
CC(C)C(=O)NC(=S)N(Cc1ccccc1)Cc1ccccc1,0,37,41*,16,15,22,27
Cc1cc(C)n(-c2ccn(Cc3ccc(Cl)cc3Cl)c(=O)n2)n1,-3,16,40*,27,-1,43,28
Cc1ccc2sc(NC(=O)C3CC3)nc2c1C,0,31,46*,23,27,42,3
Nc1ccc(N=Nc2ccccc2)c(N)n1,8,12,-2,44,25,7,nt
COc1cc(/C=C2\SC(=S)N(Nc3ccccc3)C2=O)ccc1O,-7,31,51*,-4,-15,29,20
C=CCN1CC(c2nc3ccccc3n2Cc2cccc3ccccc23)CC1=O (stereo unspecified),1,30,45*,31,3,27,15
COc1ccc2c(c1)cc1c(=O)n(CC(=O)NC(C)CCc3ccccc3)nc(C)n12 (stereo unspecified),2,-3,-11,18,9,-5,nt
CC(C)CCNC(=O)NC(=O)CSc1nnc(COc2ccccc2Cl)o1,-1,25,49*,2,1,-15,13
CCn1c(-c2cc(Br)cc(OC)c2O)nc2cc(S(=O)(=O)N(C)C)ccc21,-2,19,43*,20,-7,17,16
CN1CCC(N(C)S(=O)(=O)c2ccc(Cl)cc2)CC1,-3,-47,-36,28,20,-95,nt
COc1ccc(-c2cc(=O)oc3cc(OC(=O)C4CCCCC4)c(Cl)cc23)cc1,4,38,44*,12,-15,37,36*
O=[N+]([O-])c1ccccc1Nc1c2ccccc2nc2ccccc12,-1,5,-6,-4,1,1,nt
CC(C)c1ccc(S(=O)(=O)N2CCN(CC(=O)Nc3ccc4c(c3)OCO4)CC2)cc1,-5,20,52*,1,1,35,40*
